Screening results deposited in PubChem by National Center for Advancing Translational Sciences (NCATS).
HP1b binding inh: HP1-beta chromodomain-methylated histone interaction inhibition; AID 540317; P83916; Potency, µM (titrated, usually from 114 µM), without a hit: top-dose activity change, negative = inhibition, hits mostly inhibitors; AlphaScreen HP1-beta / biotin-H3K9me3 peptide binding; 390,000 tested, 0.56% active; also: nearly all actives have a fitted effect of over 70% in size
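AlphaScreen: HP1-beta (50 nM) preformed 30 min with biotin-H3(1-18)K9me3 peptide (50 nM) in PBS pH 7.4, 0.01% Tween-20. Compound added for 30 min at RT, then streptavidin donor/nickel chelate acceptor beads (10 ug/mL) for 30 min.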
L3MBTL1 inh: inhibitors of human L3MBTL1. Q9Y468. AlphaScreen L3MBTL1–H3K9me1 peptide binding. Potency, µM (titrated, usually from 57.1 µM), inactives show at the highest dose activity, negative = inhibition, most hits filed as inhibitors. 230,000 tested, 0.66% active; also: % is scaled to controls: 0 for no effect and ±100 for the full control effect; nearly all actives have a fitted effect of over 60% in size
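Displacement of a biotinylated histone H3(1-15) peptide monomethylated at Lys9 (75 nM) from L3MBTL1 (50 nM) was measured by AlphaScreen after a 30 min room-temperature compound incubation; cefsulodin titration served as intraplate control.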
G9a block: G9a (human) methyltransferase inhibition; Q96KQ7; G9a H3K9 monomethylation, AlphaScreen, 2 h; Potency, µM (series often up to 102 µM), without a hit: at the highest dose activity, negative = inhibition, usual class: inhibitors; 350,000 tested, 8.8% active; AID 504332; also: % is scaled to controls: 0 for no effect and ±100 for the full control effect; nearly all actives have a fitted effect of over 75% in size
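Compounds were preincubated with 20 nM G9a for 15 min, after which biotinylated H3K9 peptide (500 nM) and SAM (20 uM) started a 2 h room-temperature reaction. Monomethylated product was quantified by antibody-based AlphaScreen chemiluminescence.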
JMJD2A Tudor: inhibitors of human JMJD2A Tudor domain; O75164; AlphaScreen JMJD2A-Tudor / H3K4me3 peptide binding; Potency, µM (highest dose often 114 µM), for the others: top-dose activity change, negative = inhibition, actives largely listed as inhibitors; 390,000 tested, 4.4% active; AID 504339; also: % is scaled to controls: 0 for no effect and ±100 for the full control effect; nearly all actives have a fitted effect of over 50% in size
Target sequence (O75164 whole entry, looked up, the tested form may be a part): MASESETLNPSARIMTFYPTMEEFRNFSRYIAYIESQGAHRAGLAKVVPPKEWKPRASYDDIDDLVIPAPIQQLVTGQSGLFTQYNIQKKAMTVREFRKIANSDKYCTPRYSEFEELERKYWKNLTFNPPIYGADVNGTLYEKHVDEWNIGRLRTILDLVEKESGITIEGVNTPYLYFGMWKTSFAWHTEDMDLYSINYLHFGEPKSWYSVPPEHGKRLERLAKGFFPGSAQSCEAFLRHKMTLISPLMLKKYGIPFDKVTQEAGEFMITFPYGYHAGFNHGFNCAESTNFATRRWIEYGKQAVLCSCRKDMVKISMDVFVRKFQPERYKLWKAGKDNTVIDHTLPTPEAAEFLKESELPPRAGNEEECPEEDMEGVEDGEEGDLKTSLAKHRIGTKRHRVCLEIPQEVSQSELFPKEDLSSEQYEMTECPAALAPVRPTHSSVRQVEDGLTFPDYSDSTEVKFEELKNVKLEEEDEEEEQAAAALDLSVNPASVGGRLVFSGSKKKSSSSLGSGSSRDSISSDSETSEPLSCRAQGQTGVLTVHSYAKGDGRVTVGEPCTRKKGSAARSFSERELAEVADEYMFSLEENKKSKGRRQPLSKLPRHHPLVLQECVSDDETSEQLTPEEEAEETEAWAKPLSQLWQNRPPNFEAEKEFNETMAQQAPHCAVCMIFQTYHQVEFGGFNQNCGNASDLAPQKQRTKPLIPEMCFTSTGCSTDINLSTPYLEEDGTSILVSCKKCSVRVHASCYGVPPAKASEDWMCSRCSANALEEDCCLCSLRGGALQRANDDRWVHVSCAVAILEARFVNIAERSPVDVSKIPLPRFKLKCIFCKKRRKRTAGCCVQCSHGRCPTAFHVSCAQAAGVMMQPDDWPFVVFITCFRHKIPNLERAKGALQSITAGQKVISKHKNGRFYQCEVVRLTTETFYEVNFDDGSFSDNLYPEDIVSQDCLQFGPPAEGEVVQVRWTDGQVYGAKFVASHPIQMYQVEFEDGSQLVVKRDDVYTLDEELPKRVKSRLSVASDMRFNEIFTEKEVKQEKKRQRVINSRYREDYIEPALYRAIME
BAZ2B inh: inhibitors of human BAZ2B bromodomain | Q9UIF8 | AlphaScreen BAZ2B-H3K14Ac peptide displacement | Potency, µM (highest dose often 114 µM), for the others: at the highest dose activity change, negative = inhibition, actives largely listed as inhibitors | 360,000 tested, 4.4% active | AID 504333; also: % is scaled to controls: 0 for no effect and ±100 for the full control effect; nearly all actives have a fitted effect of over 60% in size
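Multi-concentration screen (max 110 uM) measuring displacement of acetylated histone H3 peptide from BAZ2B by AlphaScreen, using 50 nM protein, 50 nM peptide and 10 ug/mL streptavidin donor plus Ni-chelate acceptor beads.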
Sfp PPTase inh: Sfp phosphopantetheinyl transferase inhibition. 310,000 tested, 3.5% active. Q9F4F7. AID 1490. Biochemical Sfp PPTase activity, qHTS. Potency, µM, for inactives: largest response in the series, negative = inhibition, usual class: inhibitors;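 also: the enzyme is Sfp with the accession as filed and its product quenches rhodamine fluorescence; 0% = enzyme reaction without inhibitor and -100% = no enzyme wells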
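Sfp 15 nM + cpd, 15 min RT; start w/ rhodamine-CoA 5 uM, BHQ-2-YbbR 12.5 uM (final); 50 mM Hepes pH 7.6, 10 mM MgCl2, 0.01% NP-40, 0.01% BSA; read 525/598 nm at 0 and 30 min.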
Starred values were filed as active, the others as inactive; ? = inconclusive; / = not tested or not shown; [ ] = another dose, or the depositor's remark. A selection: hits, their analogues and other compounds. The true share with any hit is near 12%. Calls follow the shape of the dose curve; as a rule, active = well fitted curve in the direction sought with a large enough effect; inconclusive = small, poorly fitted or top-dose-only effect, or another doubt; inactive = no such curve, though single readings can be large; an effect the other way counts as inactive or inconclusive. Potency is read from the fitted curve at half-maximal effect.

SMILES	HP1b binding inh	L3MBTL1 inh	G9a block	JMJD2A Tudor	BAZ2B inh	Sfp PPTase inh
COc1ccc(-c2noc(-c3ccc(N4CCCC4)c([N+](=O)[O-])c3)n2)cc1	62.9%	/	-19.3%[59 µM]	3.3%	-30.9%	/
CCn1nc(C(=O)Nc2nc(-c3ccccn3)cs2)c2ccccc2c1=O	14.6%	-6.3%	-8.2%[12.7 µM]	-28.4%	-0.2%	/
C[C@H](O)C(N)C(=O)O (stereo partly drawn)	/	/	/	/	/	10.4%
C=CCNC(=O)CN1CCN(C(c2ccccc2)c2ccccc2)CC1	?	-5.6%	11.2µM*	20µM*	50.1µM*	-17.8%
O=C(NCc1ccccc1)n1cc(P(=S)(c2ccccc2)c2ccccc2)c2ccccc21	/	/	/	-10.9%	/	/
O=C(NC1CC(=O)N(c2ccc(F)cc2)C1)c1ccc(S(=O)(=O)N2CCOCC2)cc1 (stereo not drawn)	32.5%	/	3.7%[59 µM]	-6.8%	-0.9%	/
CCOc1ccc(NC(=O)Cn2cc(S(=O)(=O)NC)c(S(=O)(=O)NC)c2)cc1	-0.3%	/	-22.7%[59 µM]	-16.6%	-16.6%	/
CSc1cccc(NC(=O)CC(c2ccc(F)cc2)N2Cc3ccccc3C2=O)c1 (stereo not drawn)	-12.2%	/	-18.6%[59 µM]	-14.8%	-12.1%	/
O=C1C2CC=C(Cl)CC2C(=O)N1c1ncn[nH]1 (stereo not drawn)	39.1%	?	?	89.1µM*	56.2µM*	5.8%
COc1ccc(NC(=O)C(CC(=O)O)Cc2ccccc2)cc1 (stereo not drawn)	9.0%	9.3%	?	-31.1%	0.3%	-6.4%
Cc1cc(C)cc(N2CC(c3nnc(NC(=O)c4ccco4)s3)CC2=O)c1 (stereo not drawn)	14.0%	/	-39.9%[59 µM]	-20.9%	-30.6%	/
Nc1nc2c(F)cccc2s1	24.5%	2.0%	1.5%	-7.1%	0.1%	17.9%
Cc1ccc(Cn2c(SCCN3CCOCC3)nc3c2c(=O)n(C)c(=O)n3C)cc1	18.3%	-1.2%	14.6%	-18.8%	8.2%	8.9%
c1ccc(N2CCN(c3ncnc4[nH]ncc34)CC2)cc1	-18.1%	/	-13.7%[59 µM]	-19.0%	-7.4%	/
Cc1cc(C)nc(Sc2ncnc(N)c2[N+](=O)[O-])n1	49.7%	10.4%	-4.5%[12.7 µM]	-13.1%	?	50.1µM*
CC(C)(c1ccccc1)c1ccc(OCC2CO2)cc1 (stereo not drawn)	135.0%	/	257.9%	190.3%	110.6%	7.0%
COc1ccc(CNc2ccc(S(N)(=O)=O)cc2)cc1	7.1%	-0.5%	25.4%	-5.2%	-2.6%	7.9%
COc1cccc(C(=O)Nc2nc3nc(C)c(Cc4ccccc4)c(=O)n3[nH]2)c1	38.1%	/	?	-28.3%	-37.9%	/
CCCCSc1nc(-c2ccc(OC)cc2)ccc1C#N	238.6%	/	85.7%[59 µM]	216.8%	190.5%	/
O=C(NCC1CCCO1)C(c1cccs1)N(Cc1ccccc1Cl)C(=O)c1ccc(-c2ccccc2)[nH]1 (stereo not drawn)	-27.7%	-12.1%	?	?	?	1.3%
COc1ccc(N2CCN(C(=O)CSc3nnc(-c4cc5ccccc5cc4O)n3C)CC2)cc1	-3.5%	-0.6%	16.8%	?	5.9%	12.0%
CC1CCN(S(=O)(=O)c2cc(C(=O)Nc3ccc(Br)cc3F)n(C)c2)CC1	21.3%[57 µM]	/	7.7%[59 µM]	-17.3%	-9.5%	/
CCn1c(SCc2nc3scc(-c4ccccc4)c3c(=O)[nH]2)nnc1-c1ccc(Cl)cc1	6.8%	2.8%	8.4%[59 µM]	-4.1%	9.1%	7.0%
COc1cc(/C=C/C(=O)Nc2ccc(OC)c(S(=O)(=O)N3CCOCC3)c2)ccc1OC(F)F	19.1%	-0.4%	/	-21.8%	/	/
Cc1cccc(NC2=C(NCCO)C(=O)c3ccccc3C2=O)c1	20µM*	?	31.6µM*	56.2µM*	20µM*	-11.6%
SMILES	HP1b binding inh	L3MBTL1 inh	G9a block	JMJD2A Tudor	BAZ2B inh	Sfp PPTase inh
CCOc1ccc(OC(=O)c2c(-c3ccccc3Cl)noc2C)cc1	90.7%	/	28.8%[59 µM]	43.7%	66.8%	/
COc1cc2c(cc1OC)CN(Cc1cc(=O)n3cc(C)ccc3n1)CC2	36.1%	2.7%	35.5µM*	-15.7%	-1.4%	-1.1%
O=C1C[C@@H](c2ccc(O)cc2)Oc2cc(O[C@@H]3O[C@H](CO)[C@@H](O)[C@H](O)[C@H]3O)cc(O)c21	/	/	/	/	/	-7.0%
CC(CNC(=O)c1ccc(CSc2nc3ccncc3n2Cc2cccc(F)c2)cc1)c1ccccc1 (stereo not drawn)	33.8%	/	-27.3%[59 µM]	-11.6%	-10.1%	/
N#Cc1c(NC(=S)NC(=O)Cc2cccs2)sc2c1CCCCC2	-40.2%	-0.1%	-9.0%[59 µM]	?	50.1µM*	-2.3%
Cc1ccc(Cn2c(=O)c3cccnc3n(CC(=O)Nc3cc(Cl)ccc3C)c2=O)cc1	32.5%	/	7.2%[59 µM]	3.3%	-1.1%	/
CC(NC(=O)c1ccc(N(C)C)c([N+](=O)[O-])c1)c1ccc(-n2ccnc2)cc1 (stereo not drawn)	-6.5%	/	79.4µM*	?	?	13.0%
NS(=O)(=O)c1ccc(NC(=S)NC(=O)C2CCCCC2)cc1	24.4%	-0.7%	?	-20.6%	-35.4%	18.6%
O=C1CCCC(=O)C1C1c2ccccc2CCN1C(=O)CCl (stereo not drawn)	8.5%	-2.2%	-25.4%	-15.6%	-12.3%	3.6%
CCc1ccc(-c2nc(CSCC(=O)NCc3ccc(C)cc3)c(C)o2)cc1	11.8%	/	-4.8%[59 µM]	-24.2%	-12.0%	/
CCCN1CNc2c(c(=O)[nH]c(=S)n2CCC(C)C)C1	57.0%	/	/	-3.4%	/	/
Clc1ccc(-c2nc3ccccn3c2Nc2ccc3c(c2)OCCO3)s1	?	/	17.5%[59 µM]	44.7µM*	13.9%	/
Cc1ccc(CSc2nc3ccc(NC(=O)COc4ccccc4)cc3s2)cc1	12.5%	/	-1.5%[59 µM]	-15.6%	-3.9%	/
CN(C)c1ccc(/C=C2/C[N+](C)(C)C/C(=C/c3ccc(N(C)C)cc3)C2=O)cc1	39.8µM*	/	/	39.8µM*	/	/
C=C1NC(=O)c2cc(CN(C)c3ccc(C(=O)N[C@@H](CCC(=O)O)C(=O)O)s3)ccc2N1	/	/	11.0%[59 µM]	/	/	-2.0%
Cc1cccc(N2C(S)=C(C#N)C(=O)NC2c2cccs2)c1 (stereo not drawn)	26.3%	-26.3%	39.8µM*	-11.6%	10.0%	31.6µM*
CCn1c(CNS(=O)(=O)c2ccc(Br)cc2)n[nH]c1=S	44.9%	/	35.5µM*	22.4µM*	-10.9%	16.3%
CCOC(=O)C1=C(CSc2nc3c(cc2C#N)CCC3)OC(N)=C(C#N)C1c1ccccc1 (stereo not drawn)	-14.3%	2.9%	-1.4%[59 µM]	25.1µM*	-0.3%	20µM*
CCOc1ccc(-c2cc(NC(=O)c3cccc(Cl)c3)c(C(=O)OC)s2)cc1	61.6%	/	20.2%[59 µM]	-4.0%	0.0%	/
Nc1ccc2ccccc2c1N=Nc1ccccc1	12.6µM*	/	/	12.6µM*	/	/
COc1ccc(Nc2oc(COc3ccccc3F)nc2C#N)cc1	-4.9%	-12.0%	35.5µM*	?	?	3.1%
